Results from PMC5700166.

These sequences were tested against T1, GST-Dm-Relish (Drosophila melanogaster, UniProt Q94527 99-473) (assay: protein-binding microarray (PBM); PBM: ~300 nM protein, 6 mM HEPES pH 7.8, 80 mM KCl, 0.5 mM EDTA, 0.5 mM EGTA, 6% glycerol, 35 ng/ul poly-dIdC, 1% milk, 1 h, room temperature; Ap Aiptasia and Nv Nematostella (sea anemones) / Co Capsaspora / Aq Amphimedon (sponge) / Dm Drosophila / Hu human; RHD is the Rel homology domain; high values mean tight binding). Details: dsDNA, one strand shown.
T1 sequence: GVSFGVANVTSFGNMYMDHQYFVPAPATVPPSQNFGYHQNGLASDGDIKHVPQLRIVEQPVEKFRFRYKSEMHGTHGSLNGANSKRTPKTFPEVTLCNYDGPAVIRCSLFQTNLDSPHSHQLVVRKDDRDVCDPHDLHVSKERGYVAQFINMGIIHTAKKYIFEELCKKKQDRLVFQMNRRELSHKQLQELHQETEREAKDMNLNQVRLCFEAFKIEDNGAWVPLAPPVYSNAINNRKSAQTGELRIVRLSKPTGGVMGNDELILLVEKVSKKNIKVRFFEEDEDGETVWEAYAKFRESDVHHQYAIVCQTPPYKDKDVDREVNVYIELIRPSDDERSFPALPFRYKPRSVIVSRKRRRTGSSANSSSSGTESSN

| Sequence | binding signal [z-score] |
| --- | --- |
| CCGATTAACATCAAGAAACCCCCTGATGTTAATCGGGTCTTGATTCGCTTGACGCTGCTG | 10 |
| CCGATTAACATCAAGGGGGAAAATGATGTTAATCGGGTCTTGATTCGCTTGACGCTGCTG | 4.2 |
| CCGATTAACATCAAGGTATTCCCTGATGTTAATCGGGTCTTGATTCGCTTGACGCTGCTG | 6.27 |
| CCGATTAACATCAGGGAAACCCCTGATGTTAATCGGGTCTTGATTCGCTTGACGCTGCTG | 9.95 |
| CCGATTAACATCAGCCCGGGAAATGATGTTAATCGGGTCTTGATTCGCTTGACGCTGCTG | 1.04 |
| CCGATTAACATCAAACTACCCCCTGATGTTAATCGGGTCTTGATTCGCTTGACGCTGCTG | 2.49 |
| CCGATTAACATCAAGGGGGTTTATGATGTTAATCGGGTCTTGATTCGCTTGACGCTGCTG | 8.75 |
| CCGATTAACATCAAAAATCCCCGTGATGTTAATCGGGTCTTGATTCGCTTGACGCTGCTG | 10.1 |
| CCGATTAACATCAGAAATATCCCTGATGTTAATCGGGTCTTGATTCGCTTGACGCTGCTG | 3.52 |
| CCGATTAACATCAACGGATTCCCTGATGTTAATCGGGTCTTGATTCGCTTGACGCTGCTG | 5.42 |
| CCGATTAACATCAGGGGGAATTATGATGTTAATCGGGTCTTGATTCGCTTGACGCTGCTG | 7.03 |
| CCGATTAACATCAGGGGAACTTATGATGTTAATCGGGTCTTGATTCGCTTGACGCTGCTG | 7.11 |
| CCGATTAACATCAGGCATCCCCATGATGTTAATCGGGTCTTGATTCGCTTGACGCTGCTG | 3.01 |
| CCGATTAACATCAGATATTCCCATGATGTTAATCGGGTCTTGATTCGCTTGACGCTGCTG | 1.78 |
| CCGATTAACATCAAACACCCCCTTGATGTTAATCGGGTCTTGATTCGCTTGACGCTGCTG | 5.63 |
| CCGATTAACATCAGGGAATTTTATGATGTTAATCGGGTCTTGATTCGCTTGACGCTGCTG | 6.83 |
| CCGATTAACATCAAAAAATCCCCTGATGTTAATCGGGTCTTGATTCGCTTGACGCTGCTG | 10.7 |
| CCGATTAACATCAGGACTCCCCATGATGTTAATCGGGTCTTGATTCGCTTGACGCTGCTG | 6.5 |
| CCGATTAACATCAAAATTCCCGCTGATGTTAATCGGGTCTTGATTCGCTTGACGCTGCTG | 5.76 |
| CCGATTAACATCAATTTCCCACCTGATGTTAATCGGGTCTTGATTCGCTTGACGCTGCTG | 1.17 |

| Sequence | binding signal [z-score] |
| --- | --- |
| CCGATTAACATCAAAATTCCCACTGATGTTAATCGGGTCTTGATTCGCTTGACGCTGCTG | 5.55 |
| CCGATTAACATCACTGAAATCCCTGATGTTAATCGGGTCTTGATTCGCTTGACGCTGCTG | 3.35 |
| CCGATTAACATCACAGTTTCCCCTGATGTTAATCGGGTCTTGATTCGCTTGACGCTGCTG | 3.35 |
| CCGATTAACATCAGGGGAATGTATGATGTTAATCGGGTCTTGATTCGCTTGACGCTGCTG | 2.96 |
| CCGATTAACATCAGGGGGATCCATGATGTTAATCGGGTCTTGATTCGCTTGACGCTGCTG | 7.45 |
| CCGATTAACATCAAGGGAATGCCTGATGTTAATCGGGTCTTGATTCGCTTGACGCTGCTG | 2.97 |
| CCGATTAACATCACAAATTCCCCTGATGTTAATCGGGTCTTGATTCGCTTGACGCTGCTG | 8.67 |
| CCGATTAACATCAGGGTAAGTACTGATGTTAATCGGGTCTTGATTCGCTTGACGCTGCTG | 7.08 |
| CCGATTAACATCACAAACTCCCCTGATGTTAATCGGGTCTTGATTCGCTTGACGCTGCTG | 5.81 |
| CCGATTAACATCACCGTTTCCCCTGATGTTAATCGGGTCTTGATTCGCTTGACGCTGCTG | 2.77 |
| CCGATTAACATCAGGGGGTCCACTGATGTTAATCGGGTCTTGATTCGCTTGACGCTGCTG | 7.96 |
| CCGATTAACATCAGGGGTTTCTATGATGTTAATCGGGTCTTGATTCGCTTGACGCTGCTG | 5.29 |
| CCGATTAACATCAGGGGAAAACCTGATGTTAATCGGGTCTTGATTCGCTTGACGCTGCTG | 8.9 |
| CCGATTAACATCAGGGAAGTACCTGATGTTAATCGGGTCTTGATTCGCTTGACGCTGCTG | 9.88 |
| CCGATTAACATCAGATAATTCCCTGATGTTAATCGGGTCTTGATTCGCTTGACGCTGCTG | 3.74 |
| CCGATTAACATCAGGATTTCCCCTGATGTTAATCGGGTCTTGATTCGCTTGACGCTGCTG | 9.64 |
| CCGATTAACATCACAAAAACCCCTGATGTTAATCGGGTCTTGATTCGCTTGACGCTGCTG | 8.1 |
| CCGATTAACATCAGGGGAGTTTATGATGTTAATCGGGTCTTGATTCGCTTGACGCTGCTG | 6.12 |
| CCGATTAACATCAGGGGCCCCCCTGATGTTAATCGGGTCTTGATTCGCTTGACGCTGCTG | 7.07 |
